Compound activity from PubChem BioAssay.
CHX counter: Cycloheximide Counterscreen for Small Molecule Inhibitors of Shiga Toxin | cell reporter, cycloheximide protein synthesis inhibition counterscreen | max response, % | actives 12% (n = 300,000); in the data active = max response mostly above about 13%, no sharp cut-off; inactive = mostly below about 14%; also: read at 38.3 µM for the half of the compounds with a filed dose; 0% is about no effect
FMDV inh: High Throughput Screening for Foot and Mouth Disease Virus Antivirals; FMDV antiviral cell-based qHTS; Potency, µM (top dose mostly 57.9 µM), without a hit: at the top dose activity change, negative = inhibition, actives largely listed as inhibitors; actives 1.2% (n = 410,000); AID 1159524, 2015; calls by dose curve; tested in HEK293T cells; also: read-out not given here; potency is read from the fitted curve at half-maximal effect; % is scaled to controls: 0 for no effect and ±100 for the full control effect; nearly all actives have a fitted effect of over 45% in size
Shiga toxin inh: A qHTS for Small Molecule Inhibitors of Shiga Toxin | Vero cells, Shiga toxin protein synthesis inhibition reporter | inhibition, % at 38.7 µM | actives 9.2% (n = 290,000); in the data active = inhibition mostly above about 28%, no sharp cut-off; inactive = mostly below about 43%; also: 0% is about no effect
Sm TGR block: qHTS Assay for the Inhibitors of Schistosoma Mansoni Peroxiredoxins. actives 3% (n = 360,000). AID 485364, 2010. purified TGR, DTNB reduction, TNB absorbance 405 nm. Potency, µM (titrated, usually from 114 µM), for inactives: at the top dose activity change, negative = inhibition, hits mostly inhibitors; active = well fitted inhibition curve with a large enough effect; inconclusive = small, poorly fitted or top-dose-only effect; inactive = no such curve, though single readings can be large or run the other way; also: potency is read from the fitted curve at half-maximal effect; % is scaled to controls: 0 for no effect and ±100 for the full control effect; nearly all actives have a fitted effect of over 60% in size
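First, TGR (20 nM dispensed) and NADPH were mixed with compound. Second, a 15 min room-temperature incubation followed. Third, further NADPH and then DTNB were added to start the reaction. Finally, TNB absorbance was monitored kinetically.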
An asterisk follows results filed as active; ? = inconclusive; / = no result given; + = active, no number. Rows were chosen to be rich in hits. Some 12% of all compounds tested hit in one or more screens of this group.

SMILES | CHX counter | FMDV inh | Shiga toxin inh | Sm TGR block
O=C(C1CCC(=O)N(C2CC2)C1)N1CCC(Oc2cccc(C(F)(F)F)c2)CC1 (stereo not given) | 24* | -15% | 17 | 0%
CCOC(=O)c1ccccc1NC1c2ccccc2C(=O)N1c1ccc(C)cn1 (stereo not given) | 21* | 28% | 39 | -14%
O=C1C=C(c2c(O)ccc3ccccc23)c2ccccc2C1=O | / | 22µM* | / | /
Cc1ccnc(NC(=O)/C=C/c2cccs2)c1 | 50* | -6% | 97* | -9%
Cc1cc(C)cc(NC(=O)C2CC23CCN(Cc2ccc4ncccc4c2)CC3)c1 (stereo not given) | / | -10% | / | /
O=C(Nc1ccc(N2CCN(C(=O)c3cccs3)CC2)c(Cl)c1)c1ccco1 | 8 | -73% | 4 | 1%
Cn1cc(S(=O)(=O)N2CCc3ccccc32)cc1C(=O)Nc1ccc(C(F)(F)F)cc1 | / | -26% | / | 11%
O=C1/C(=C\c2ccccc2)CN(C(=O)CCN2CCCCC2)C/C1=C/c1ccccc1 | / | 7.9µM* | / | /
CCOc1ccc(-c2nnc(-c3ccco3)o2)cc1OCC | 46* | 34% | 88* | 0%
O=C(OCc1nc2ccsc2c(=O)[nH]1)c1ccccc1 | / | -4% | / | 0%
O=C(CNC(=O)c1ccccc1)NCCc1ccc(O)c(O)c1 | 12 | / | 15 | 3.2µM*
CCCS(=O)(=O)c1c(S(=O)(=O)CCC)c2cc(C(C)(C)C)ccn2c1C(=O)c1ccccc1 | / | ? | / | -10%
CCC1(C2CCN(C(=O)c3ccc4ccccc4c3)CC2)NC(=O)N(CCc2scnc2C)C1=O (stereo not given) | / | 7% | / | /
CCn1cc(C(=O)N2CCCC2)c(=O)c2cc(S(=O)(=O)N3CC(C)CC(C)C3)ccc21 (stereo not given) | -5 | -8% | -7 | -14%
Cc1ccc(S(=O)(=O)CC(=O)c2ccc(C)c([N+](=O)[O-])c2)cc1 | 7 | 11% | 8 | -2%
CCc1ccc(OCC(=O)NCC(c2ccc(Cl)cc2)N2CCOCC2)cc1 (stereo not given) | / | ? | / | 6%
CN(Cc1ccccn1)C(=O)CC1C(=O)NCCN1Cc1ccc(F)cc1Cl (stereo not given) | -1 | -11% | 1 | 45µM*
O=C(NCC1CCCO1)c1cccc(NC(=O)c2ccccc2)c1 (stereo not given) | 2 | -7% | -21 | 8%
C=CCn1nnnc1SCC(=O)Nc1ccc(OC)cc1 | 24* | 16% | 20 | -2%
COc1cccc2oc3ccc(C#CC4(N)CCCCC4)cc3c(=O)c12 | 21* | -8% | 24* | -15%
CCCCN(C)CCNC(=O)c1ccc2c(=O)n(CCc3ccccc3)c(=O)[nH]c2c1 | / | -5% | / | 4%
Cc1ccc(COc2ccc3c(c2)OCO3)cc1 | 31* | 36% | 97* | 9%
Cc1ccc(CCNC(=O)c2cc(C)nc3c2c(C)nn3-c2ccc(C)cc2)cc1 | / | -3% | / | 29%
CCc1nc2cc(C(=O)N(C)CC3COCCO3)cc(NC(=O)c3ccccc3OC)c2n1C (stereo not given) | / | -6% | / | /
OC(C#CCN1CCCC1)(c1ccccc1)c1cccnc1 (stereo not given) | -4 | 5% | 28 | 32µM*
SMILES | CHX counter | FMDV inh | Shiga toxin inh | Sm TGR block
C=CCCCCc1nc2ccccc2c(=O)n1N | 6 | 8% | 22 | -3%
Cc1ccc(-c2cn3c(n2)sc2cc(C(=O)NCCC4=CCCCC4)ccc23)c(C)c1 | / | 30% | / | -11%
CCN1CCN(c2ccc(NC(=O)c3ccccc3F)cc2Cl)CC1 | 19* | 48% | 115* | 1%
CCOc1ccc(NC2c3ccccc3C(=O)N2c2ccc(Cl)cn2)cc1 (stereo not given) | 11* | 12% | 68* | -8%
Cc1cc(C)n2ncc(-c3cccc(Br)c3)c2n1 | 65* | 14% | 55* | 0%
COc1cc2nc(CN(C)Cc3ccc(OC)c(OC)c3OC)[nH]c(=O)c2cc1OC | 11* | 36% | 37* | -3%
Cn1c(/C(C#N)=C/c2ccc(O)cc2)nc2ccccc21 | 50* | 16% | 47* | 8%
O=C(c1cc(N2CCOCC2)c(F)cc1[N+](=O)[O-])N1CCOCC1 | 2 | -9% | -3 | -2%
Cc1c(C(=O)Nc2ccc(C(=O)O)cc2)nnn1-c1ccccc1 | / | 10µM* | / | 5%
O=C(COc1ccc(F)cc1)Nc1ccccc1C(=O)OCc1cc(=O)n2ccsc2n1 | / | -23% | / | -10%
N#Cc1c(-c2ccc(Cl)cc2)ccnc1N1CCOCC1 | 26* | -8% | 46* | 1%
COc1ccc(OCC(=O)Nc2ccccc2OC(F)F)cc1 | 9.6* | -8% | 8 | -8%
CSc1ncc2c(n1)-c1ccccc1N(Cc1ccccc1)S2(=O)=O | / | -26% | / | 1%
COc1ccc(N2CCN(CCCNC(=O)c3cc(Nc4ccc(OC)cc4OC)nc4ccccc34)CC2)cc1 | / | 22µM* | / | -4%
O=[N+]([O-])c1ccc(N/N=C\c2cccnc2)nc1 | 6 | 50% | 7 | -4%
COc1ccc2[nH]c3c(NCCN4CCCCC4)ncnc3c2c1 | 6 | / | 4 | 2%
O=C(c1c(F)cccc1F)N1CCCC(c2nc(-c3ccc(Cl)cc3)no2)C1 (stereo not given) | 1 | 1% | -8 | 0%
NC(=O)c1ccsc1NC(=O)c1coc2ccccc2c1=O | 24* | 15% | 104* | 11%
COc1ccc(/C=N/NC(=O)c2cccc(NC(=O)c3ccccc3Cl)c2)cc1 | 50* | 20% | 40 | 5%
COc1cc(C(=O)NCC(c2ccc3c(c2)OCO3)N2CCOCC2)cc(OC)c1OC (stereo not given) | / | 1% | / | 4%
CCOC(=O)C1CCN(C(=O)c2nn(-c3ccc(C)cc3)c(=O)n(C)c2=O)CC1 | / | -3% | / | 1%
COCCNC(=O)/C(C#N)=C/c1cccc(NC(=O)c2ccccc2Cl)c1 | 10 | 0% | 12 | -6%
CN1c2cccc3cccc(c23)N(C)C1c1cccs1 | 3 | 0% | 29 | -28%
Cc1ccc2c(c1)c(=O)c(C(=O)c1ccccc1)cn2Cc1ccccc1F | / | -27% | / | -11%
Cc1ccc(Oc2ccc(/C=N/O)cn2)cc1 | 41* | 27% | 91* | 33%
SMILES | CHX counter | FMDV inh | Shiga toxin inh | Sm TGR block
Cc1ccc(N(CC(=O)NCc2ccco2)C(=O)CNS(=O)(=O)c2ccc(F)cc2)c(C)c1 | 8 | -14% | 15 | -30%
COc1ccccc1NC(=O)Cn1c(=O)n(CCCCCC(=O)NCc2ccccc2)c(=O)c2sccc21 | / | -30% | / | 1%
O=C(O)c1ccc(N/N=C/c2ccc(F)c(F)c2)cc1 | 15* | 14µM* | 35 | -3%
CCOc1ccc2c(c1)c(=O)c(S(=O)(=O)c1ccc(CC)cc1)cn2Cc1cccc(Cl)c1 | / | -1% | / | 0%
c1ccc2c(c1)sc1ccccc12 | / | 10% | / | /
O=C(Nc1ccc2c(c1)OCCO2)c1cccc(Br)c1 | 38* | 1% | 43* | -16%
COc1ccccc1-n1nnnc1SCC(=O)Nc1ccccc1 | -3 | 36% | -3 | -11%
O=C(CSCc1cccc(F)c1)N1CCN(c2ccccc2)CC1 | 41* | 29% | 83* | 4%
COC(=O)C1=C[C@@H](C(=O)OC)[C@@H]2C3=C(C(=O)[C@@]2(CC(C)C)NC(=O)c2ccccc2)[C@H](C)n2c(=O)n(-c4ccccc4)c(=O)n2[C@@H]3C1 | -5 | / | 0 | /
CCOc1ccc(CCNC(=O)CCCn2c(=O)c3cccn3c3cccnc32)cc1 | / | -14% | / | 4%
